Source: PubChem BioAssay (National Center for Advancing Translational Sciences (NCATS))
Pf Dd2 inh: inhibitors of Plasmodium falciparum Dd2 growth; P. falciparum Dd2 growth, SYBR Green, 72 h; Potency, µM (top dose mostly 28.9 µM), inactives show at the top dose activity, negative = inhibition, hits mostly inhibitors; hit rate 4.3% among 120,000; AID 1347417; active = well fitted inhibition curve with a large enough effect;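 note: plate controls were DMSO vehicle for no effect and reference drug for full effect; nearly all actives have a fitted effect of over 65% in size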
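Readout: SYBR Green fluorescence, 485 nm excitation, 535 nm emission, after ~16 h lysis at 37C. Before that, Dd2-infected red cells (2.5% hematocrit) grew 72 h with compound, 29 uM top final concentration.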
* = called active by the depositor; ! = not active in a repeat; [ ] = dose if it differs, or a comment. The sample as a whole holds a higher share of hits than the screen did. Potency is the fitted concentration of half-maximal effect.

Results for CCN1CCC2(CCC1=O)CN(Cc1nc3c(cnn3C)c(=O)[nH]1)CCN2C (stereo not given) ?
Pf Dd2 inh: -8%

What do the screens show for `CCOC(=O)c1ccccc1NC(=O)CN1C(=O)NC2(CCOCC2)C1=O`?
Pf Dd2 inh: 49%

Results for O=c1[nH]c(C2CCCN(Cc3ccc(-c4ccccc4)cc3)C2)nc2ccc(F)cc12 (stereo not given) ?
Pf Dd2 inh: 8.9µM*!

How did O=C(N[C@H]1CCN2C(=O)c3cc(/C=C/c4ccccc4)ccc3NC(=O)[C@H]12)c1cnccn1 do in these assays?
Pf Dd2 inh: -14%[44.1 µM]

What do the screens show for `COc1ccc(NC(=O)Cn2nc3n(c2=O)CCCC3)cc1OC`?
Pf Dd2 inh: 41%

Results for CCCCNC(=O)C1c2ccccc2C(=O)N(CCOC)C12CCCCC2 (stereo not given) ?
Pf Dd2 inh: -13%

What do the screens show for `CCOc1ccc(C(=O)N2CCC[C@H]2c2nc(-c3ccccc3)no2)cc1`?
Pf Dd2 inh: -3%

How did COc1cc(NC(=O)N2c3ccccc3CC2c2nc(C3CC3)no2)cc(OC)c1 (stereo not given) do in these assays?
Pf Dd2 inh: inactive[5.79 µM]

What do the screens show for `CNC(=O)c1cc(Nc2nnc(-c3ccc(O)cc3)c3ccccc23)ccc1OC`?
Pf Dd2 inh: inactive

What do the screens show for `Cc1cc(NC(=O)Cn2c(-c3cccc(Cl)c3)nc(C)c(CCO)c2=O)no1`?
Pf Dd2 inh: -19%

What do the screens show for `Cc1nn(-c2ccccc2)nc1C(=O)N[C@H](C)c1onc(C)c1C(=O)O`?
Pf Dd2 inh: inactive

Results for CCCCNc1oc(-c2ccc(COc3ccccc3C)o2)nc1C#N ?
Pf Dd2 inh: 11µM*

What do the screens show for `CCOc1ccc2c(n1)CCN(C(=O)Cc1cccc(C)c1)C2`?
Pf Dd2 inh: 10µM*

Results for O=c1n(-c2ccc(F)cc2F)nc2n1CCN(Cc1ccccc1)C2 ?
Pf Dd2 inh: -18%

Results for CN(C)c1cccc(C(=O)Nc2cccc(-c3nnc4n3CCCC4)c2)c1 ?
Pf Dd2 inh: 4.5µM*

Results for CC(C)(C)OC(=O)N1CC(c2ccccc2)C1 ?
Pf Dd2 inh: inactive

Results for Fc1ccc(Nc2nc(-c3ccccc3)no2)cc1 ?
Pf Dd2 inh: inactive

What do the screens show for `COc1ccc(CCNC(=O)c2nnn3c2COC(c2ccc(C)cc2)C3)cc1OC` (stereo not given)?
Pf Dd2 inh: 8.9µM*

Results for CCn1nc(C)c(CCNC(=O)C2CCC(=O)N(C3CCCC3)C2)c1C (stereo not given) ?
Pf Dd2 inh: -14%

What do the screens show for `COc1ccc(C(=O)N2CCCCCCNC(=O)[C@@H]3CCC[C@@H]32)cn1`?
Pf Dd2 inh: 15%

What do the screens show for `O=C1NCCOCCN(S(=O)(=O)c2cccc3nsnc23)[C@H]2CCC[C@@H]12`?
Pf Dd2 inh: 26%

Results for COc1ccc(N2CCN(C3CCCN(C(=O)C(C)(C)N)C3)CC2)cc1 (stereo not given) ?
Pf Dd2 inh: 4%

What do the screens show for `CCc1nc2c(c(-c3ccc(O)cc3)n1)CCN(Cc1cccn1C)CC2`?
Pf Dd2 inh: 8.9µM*

What do the screens show for `Cc1ccc(NC(=O)C2CCCN(c3cn[nH]c(=O)c3)C2)cc1C` (stereo not given)?
Pf Dd2 inh: -8%

What do the screens show for `COCC1CN(C(=O)c2ccc(C)s2)CC12CCOCC2` (stereo not given)?
Pf Dd2 inh: 28%

Results for CNC(=O)c1noc(CN2CCCC(CCc3ccccc3C(F)(F)F)C2)n1 (stereo not given) ?
Pf Dd2 inh: -26%

How did NC(=O)[C@H](CC1CCCCC1)NC(=O)[C@@H]1CN(C(=O)c2cccnc2)CCN1C(=O)C1CCCCC1 do in these assays?
Pf Dd2 inh: -15%

Results for C#CCNC(=O)c1nc(-c2cccc(C(F)(F)F)c2)c2cnccn12 ?
Pf Dd2 inh: 3.5µM*

How did COc1ccc(NC(=O)c2nc(-c3ccc(C)cc3)n3c2CCCCC3)c(OC)c1 do in these assays?
Pf Dd2 inh: 3%

How did COc1cc(OC)c(NC(=O)C(C)n2c(=O)cc(-c3ccccc3)c3c(C)nn(C)c32)cc1Cl (stereo not given) do in these assays?
Pf Dd2 inh: 10µM*

How did Cc1ccc(-n2nc(C(=O)N3CCN(c4cc(C)ccc4C)CC3)c3c4ccccc4n(C)c3c2=O)cc1 do in these assays?
Pf Dd2 inh: 31%

Results for COc1ccc(C(=O)N2CCC3(CCC(=O)N(Cc4ccccc4)CC3)CC2)c(OC)n1 ?
Pf Dd2 inh: 306%

Results for Cc1cc(-c2cccc(OC(C)C)c2)cnc1-n1cnnc1 ?
Pf Dd2 inh: -2%

What do the screens show for `O=C(O)c1ccc(-c2nc3ncccc3[nH]2)cc1`?
Pf Dd2 inh: -7%[44.1 µM]

Results for COC(=O)CNC(=O)c1cc(Br)cn2ccnc12 ?
Pf Dd2 inh: -3%[44.1 µM]

What do the screens show for `O=c1cc(-c2cnccn2)oc2c(Nc3cccc(OC(F)(F)F)c3)nccc12`?
Pf Dd2 inh: -3%[44.1 µM]

How did COc1cccc(CNC(=O)c2cc(-c3ccc(Cl)s3)nc3ccccc23)c1 do in these assays?
Pf Dd2 inh: -2%

How did COC(=O)c1c(NC(=O)c2cccc(OC)c2)sc2c1CCC(C(C)(C)C)C2 (stereo not given) do in these assays?
Pf Dd2 inh: -4%

What do the screens show for `COc1cccc(/C=C/c2onc(C)c2S(=O)(=O)N2CCC(C(=O)N3CCC(C)CC3)CC2)c1`?
Pf Dd2 inh: -9%

What do the screens show for `Cc1ccc(-c2nnc(C3CN(C(=O)c4cccc(C)c4)CC34CCOCC4)o2)cc1` (stereo not given)?
Pf Dd2 inh: inactive

Results for O=C1CC(c2ccccc2)N(C(=O)CNC(=O)C2CCOCC2)CCCCCN1 (stereo not given) ?
Pf Dd2 inh: 23%

What do the screens show for `CC(=O)NC1(C)CCN(Cc2cnc(-c3cccc(C(F)(F)F)c3)s2)CC1`?
Pf Dd2 inh: inactive

What do the screens show for `COCC1CN(C(=O)CCc2cccc(OC)c2)CC12CCNCC2` (stereo not given)?
Pf Dd2 inh: 33%

Results for CN1C(=O)CCCCC1C(=O)N1CCCCC1 (stereo not given) ?
Pf Dd2 inh: 11%

Results for CCOC(=O)C1(Cc2cccc(OC)c2)CCNCC1 ?
Pf Dd2 inh: 5µM*

What do the screens show for `CC(C)CCNC(=O)C1Cn2cccc2C(=O)N1CC(C)C` (stereo not given)?
Pf Dd2 inh: 6%

Results for c1ccc(CN2CCC[C@H]2c2nc(-c3ccnc(N4CCOCC4)c3)no2)nc1 ?
Pf Dd2 inh: 7.1µM*

How did COC(=O)c1c(-c2ccc(Cl)cc2)noc1N1CCN(c2ccc(C)cc2C)CC1 do in these assays?
Pf Dd2 inh: 8.9µM*

Results for CCOC(=O)c1ccccc1NC(=O)Nc1cc2c(cc1N1CCCC1)n(C)c(=O)n2C ?
Pf Dd2 inh: -39%

What do the screens show for `CSc1cccc(NC(=O)Cn2nc3c(cc2=O)CCCCC3)c1`?
Pf Dd2 inh: inactive

What do the screens show for `Cc1ccc(C(=O)/C=C/c2cn(CC(O)CN3CCCCCC3)c3ccccc23)cc1` (stereo not given)?
Pf Dd2 inh: 13µM*

What do the screens show for `O=C1NC2(CCCN(Cc3cccc4ccccc34)C2)Oc2ccccc21` (stereo not given)?
Pf Dd2 inh: inactive

How did Cc1cc(C)n(-c2nc3ccccc3nc2Nc2ccc(C(C)C)cc2)n1 do in these assays?
Pf Dd2 inh: -10%

What do the screens show for `CC1(C)[C@H](Cc2cc(CO)on2)C[C@@H]1NC(=O)C1CCC1`?
Pf Dd2 inh: 1%[44.1 µM]
